Reference: PubChem BioAssay AID1159580 (chemical genetic matrix, 2015)
Values joined by “and” are separate entries in the source; they are usually repeats but may differ in a detail not shown here. Equal entries are not always repeated. Among all 5,500 compounds or so, about 2,000 (36%) were called active. About 18% were inconclusive and are not listed. Cut-off read from the data, not from the text of the source: active = normalized growth mostly below about 0.91 (no sharp cut-off); inconclusive = no clear call, values can overlap the other calls; inactive = mostly above about 0.92. Some of the results follow.

Experiment: chemical genetic growth profiling, strain panel (AID 1159580);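 note: tested at 20 µM; growth read once vehicle control cultures reached saturation at 30 °C; 1 = growth at the plate median or of vehicle wells; lower values mean less growth of the strain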
Settings: S. cerevisiae deletion strains, growth OD

Measured: normalized growth

COC(=O)COc1cc(Cl)c(Cl)cc1Cl
inactive: locus YAL013W, strain DEP1, stronger effect = lower value 0.982 | locus YAL021C, strain ccr4, stronger effect = lower value 0.993 | locus YAL026C, strain drs2, stronger effect = lower value 0.996 | locus YAL030W, strain snc1, stronger effect = lower value 0.998 | locus YBL061C, strain skt5, stronger effect = lower value 0.989 | locus YBR009C, strain hhf1, stronger effect = lower value 0.989 | locus YBR021W, strain FUR4, stronger effect = lower value 0.98 | locus YBR023C, strain chs3, stronger effect = lower value 0.99 | locus YBR171W, strain sec66, stronger effect = lower value 1.01 | locus YBR229C, strain ROT2, stronger effect = lower value 0.981 | locus YBR231C, strain swc5, stronger effect = lower value 0.99 | locus YBR279W, strain paf1, stronger effect = lower value 1 | locus YCL011C, strain gbp2, stronger effect = lower value 0.99 | locus YCL016C, strain dcc1, stronger effect = lower value 1.01 | locus YCL029C, strain bik1, stronger effect = lower value 0.957 | locus YCL061C, strain MRC1, stronger effect = lower value 0.985 | locus YCL069W, strain vba3, stronger effect = lower value 0.986 | locus YCR088W, strain abp1, stronger effect = lower value 0.985 | locus YDL005C, strain med2, stronger effect = lower value 1.01 | locus YDL035C, strain GPR1, stronger effect = lower value 1.01 | locus YDL040C, strain nat1, stronger effect = lower value 0.996 | locus YDL074C, strain BRE1, stronger effect = lower value 0.943 | locus YDL101C, strain DUN1, stronger effect = lower value 0.977 | locus YDL134C, strain PPH21, stronger effect = lower value 0.978 | locus YDL185W, strain tfp1, stronger effect = lower value 0.992 | locus YDL192W, strain arf1, stronger effect = lower value 0.989 | locus YDR001C, strain nth1, stronger effect = lower value 0.988 | locus YDR069C, strain doa4, stronger effect = lower value 1.02 | locus YDR101C, strain arx1, stronger effect = lower value 0.954 | locus YDR150W, strain NUM1, stronger effect = lower value 0.976 | locus YDR159W, strain sac3, stronger effect = lower value 0.973 | locus YDR162C, strain NBP2, stronger effect = lower value 0.965 | locus YDR195W, strain ref2 1.02 | locus YDR297W, strain sur2, stronger effect = lower value 1.02 | locus YDR318W, strain mcm21, stronger effect = lower value 0.955 | locus YDR334W, strain swr1, stronger effect = lower value 1 | locus YDR335W, strain msn5, stronger effect = lower value 1.01 | locus YDR388W, stronger effect = lower value 0.974 | locus YDR392W, strain spt3, stronger effect = lower value 0.963 | locus YDR502C, strain sam2, stronger effect = lower value 0.969 | locus YEL003W, strain gim4, stronger effect = lower value 1.01 | locus YEL037C, strain rad23, stronger effect = lower value 0.997 | locus YEL061C, strain CIN8 (second series), stronger effect = lower value 0.993 | locus YEL061C, strain CIN8, stronger effect = lower value 0.98 | locus YER015W, strain faa2, stronger effect = lower value 0.998 | locus YER016W, strain bim1, stronger effect = lower value 0.999 | locus YER110C, stronger effect = lower value 0.954 | locus YER111C, strain swi4, stronger effect = lower value 0.997 | locus YER155C, strain BEM2 (second series), stronger effect = lower value 1.01 | locus YER155C, strain BEM2, stronger effect = lower value 0.983 | locus YER167W, strain BCK2, stronger effect = lower value 0.975 | locus YFR010W, strain ubp6, stronger effect = lower value 1.01 | locus YGL078C, strain dbp3, stronger effect = lower value 0.96 | locus YGL086W, strain mad1, stronger effect = lower value 0.976 | locus YGL167C, strain pmr1, stronger effect = lower value 0.997 | locus YGL173C, strain kem1, stronger effect = lower value 0.998 | locus YGL227W, strain vid30, stronger effect = lower value 0.979 | locus YGL240W, strain doc1, stronger effect = lower value 0.995 | locus YGL248W, strain PDE1, stronger effect = lower value 0.987 | locus YGL253W, strain hxk2, stronger effect = lower value 1.01 | locus YGR078C, strain PAC10, stronger effect = lower value 0.968 | locus YGR135W, strain pre9, stronger effect = lower value 0.971 | locus YGR229C, strain SMI1, stronger effect = lower value 0.942 | locus YGR252W, strain gcn5, stronger effect = lower value 1 | locus YHR013C, strain ard1, stronger effect = lower value 1.13 | locus YHR027C, strain rpn1, stronger effect = lower value 1.03 | locus YHR030C, strain SLT2, stronger effect = lower value 0.967 and 0.86 | locus YHR079C, strain IRE1 (second series), stronger effect = lower value 0.953 | locus YHR079C, strain IRE1, stronger effect = lower value 0.884 | locus YHR094C, strain hxt1, stronger effect = lower value 0.964 | locus YHR129C, strain ARP1, stronger effect = lower value 0.976 | locus YHR142W, strain chs7, stronger effect = lower value 0.988 | locus YHR200W, strain rpn10, stronger effect = lower value 0.982 | locus YIL066C, strain RNR3, stronger effect = lower value 0.948 | locus YIL073C, strain SPO22, stronger effect = lower value 1.04 | locus YIL125W, strain kgd1, stronger effect = lower value 0.957 | locus YIR030C, strain dcg1, stronger effect = lower value 0.953 | locus YJL092W, strain hpr5, stronger effect = lower value 0.989 | locus YJL095W, strain BCK1 (second series), stronger effect = lower value 0.991 | locus YJL115W, strain asf1, stronger effect = lower value 1.01 | locus YJL129C, strain trk1, stronger effect = lower value 0.971 | locus YJL134W, strain LCB3, stronger effect = lower value 0.974 | locus YJL154C, strain vps35, stronger effect = lower value 0.99 | locus YJL164C, strain tpk1, stronger effect = lower value 0.997 | locus YJL166W, strain qcr8, stronger effect = lower value 0.995 | locus YJL168C, strain set2, stronger effect = lower value 0.976 | locus YJL187C, strain SWE1 (second series), stronger effect = lower value 0.983 | locus YJL187C, strain SWE1, stronger effect = lower value 1 | locus YJR043C, strain POL32, stronger effect = lower value 0.942 | locus YJR066W, strain TOR1, stronger effect = lower value 0.842
0.853 (inactive) and 0.874 (active): locus YJL095W, strain BCK1, stronger effect = lower value
active: locus YDR137W, strain rgp1, stronger effect = lower value 0.839
